The text below walks through data of PubChem BioAssay (NCATS).

Molecules are shown by their SMILES. Results filed as inconclusive are left out. The source made the active and inactive calls. Calls follow the shape of the dose curve; as a rule, active = well fitted inhibition curve with a large enough effect; inconclusive = small, poorly fitted or top-dose-only effect; inactive = flat fitted curve, though single readings scatter. Numbered stars: 1 amine (or outer) side, 2 acyl side, 3 side chain; on linkers, the order of the positions; unused ones are H or OH. Bridge positions count the residues as written; N and C are the ends. Square brackets hold non-standard residues; d marks the D form. Peptide text beside a SMILES is read from it. * marks the point of attachment. ξ: configuration not given here. ΔAla(Z-3-ureido) = NC(=O)N/C=C(\N)C(=O)O; X1 = NC1=NCCC(C(N[*:1])C(=O)[*:2])N1; ξβ3hOrn = NCCCC(N)CC(=O)*; Dap = NC[CH](N)C(=O)O

Holding throughout (test): qHTS profiling for inhibitors of Plasmodium falciparum proliferation (AID 504749); also: nearly all actives have a fitted effect of over 60% in size
Conditions in all cases: P. falciparum in erythrocytes, SYBR Green DNA, 72 h; series mostly up to 28.7 µM

In one assay the test system is 7G8. An outline of the steps: (§1)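 P. falciparum-infected erythrocytes (0.3% parasitemia, 2.5% hematocrit final) were exposed to compounds for 72 h at 37 C in 5% CO2, then lysed with SYBR Green buffer overnight at room temperature; parasite DNA fluorescence was normalized to artemisinin and DMSO controls.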
Another assay deals with C2A. An outline of the steps:
as §1

The subject of another assay is CP192. The method, boiled down:
as §1

The next assay relates to CP194. An outline of the steps:
as §1

A further assay deals with CP203. The method, boiled down:
as §1

The next assay concerns CP217. The method, boiled down:
as §1

For the next assay, the system named is CP237. An outline of the steps: as §1
For another assay, the system named is CP266. An outline of the steps: as §1
A further assay relates to CP268. The method, boiled down:
as §1

The test system of a further assay is CP269. The method, boiled down:
as §1

The test system of a further assay is CP291. An outline of the steps: as §1
A further assay concerns CP315. An outline of the steps:
as §1

For a further assay, the system named is CP329. An outline of the steps: as §1
Another assay concerns DIV30. An outline of the steps:
as §1

A further assay relates to HB3. An outline of the steps: as §1
For a further assay, the system named is JCK. The method, boiled down: as §1
Another assay relates to P94_40. The method, boiled down:
as §1

A further assay concerns PC26. The method, boiled down: as §1
Another assay relates to SC27B. An outline of the steps:
as §1

Another assay has as its system TAB109. An outline of the steps: as §1
Potency is read from the fitted curve at half-maximal effect.

Take `CC(=O)OCC(=O)[C@@]1(O)CCC2C3CCC4=CC(=O)CC[C@]4(C)C3=CC[C@@]21C` (stereo partly specified): the Potency entry with 7G8, in the assay on C2A, with CP192, in the assay with CP194, in the assay with CP203 and in the assay with CP217 was “inactive” in each case. The Potency entry in the assay with CP237, in the assay with CP266, with CP268, in the assay on CP269, in the assay with CP291 and with CP315 was “inactive” throughout. Also, the Potency result with CP329, with DIV30, with HB3, with JCK, with P94_40 and in the assay with PC26 was “inactive” throughout. Further, the Potency entry with SC27B and in the assay on TAB109 was “inactive” in each case.
As for `CCOC(=O)C(CS)NCCN[C@@H](CS)C(=O)OCC` (stereo partly specified), the Potency entry with 7G8, with C2A, in the assay on CP192, with CP194, in the assay on CP203 and with CP217 was “inactive” in each case. Also, the Potency result in the assay with CP237, with CP266, with CP268, with CP269, with CP291 and in the assay on CP315 was “inactive” in each case. Moreover, the Potency entry in the assay on CP329, in the assay with DIV30, in the assay with HB3, in the assay with JCK, in the assay on P94_40 and in the assay on PC26 was “inactive” each time. For the same compound, the Potency result with SC27B and in the assay on TAB109 was “inactive” each time.
`CC(C)C(NC(=O)C(CC(=O)O)NC(=O)C(CCCCN)NC(=O)C(N)CCCN=C(N)N)C(=O)NC(Cc1ccc(O)cc1)C(=O)O` (stereo unspecified) (H-RKDVY-OH; configuration not given here): the Potency entry with 7G8, in the assay with C2A, in the assay with CP192, in the assay on CP194, in the assay on CP203 and in the assay on CP217 was “inactive” in each case. Also, the Potency entry in the assay on CP237, in the assay with CP266, in the assay with CP268, in the assay on CP269, in the assay with CP291 and in the assay with CP315 was “inactive” in each case. Besides, the Potency entry with CP329, in the assay with DIV30, in the assay with HB3, with JCK, in the assay with P94_40 and with PC26 was “inactive” throughout. Further, the Potency entry in the assay with SC27B and in the assay with TAB109 was “inactive” in each case.
With `NC(=O)CCC1NC(=O)C(Cc2ccccc2)NC(=O)C(Cc2ccc(O)cc2)NC(=O)CCSSCC(C(=O)N2CCCC2C(=O)NC(CCCN=C(N)N)C(=O)NCC(N)=O)NC(=O)C(CC(N)=O)NC1=O` (stereo unspecified), the Potency entry with 7G8, in the assay on C2A, in the assay on CP192, in the assay with CP194, with CP203 and with CP217 was “inactive” throughout. Further, the Potency result in the assay with CP237, in the assay on CP266, in the assay on CP268, in the assay on CP269, in the assay on CP291 and in the assay on CP315 was “inactive” each time. Besides, the Potency result in the assay with CP329, in the assay with DIV30, with HB3, with JCK, in the assay with P94_40 and in the assay on PC26 was “inactive” throughout. Moreover, the Potency result in the assay with SC27B and in the assay with TAB109 was “inactive” in each case.
With `NCCCC(N)CC(=O)NCC1NC(=O)C(CO)NC(=O)C(N)CNC(=O)C(C2CCN=C(N)N2)NC(=O)/C(=C/NC(N)=O)NC1=O` (stereo not drawn) (H-[Dap]S[Dap](ξβ3hOrn)[ΔAla(Z-3-ureido)][X1]; lactam 1-C; configuration not given here), the Potency result in the assay with 7G8, with C2A, in the assay with CP192, in the assay on CP194, in the assay with CP203 and in the assay on CP217 was “inactive” throughout. In addition, the Potency entry with CP237, with CP266, in the assay with CP268, with CP269, in the assay with CP291 and with CP315 was “inactive” each time. Moreover, the Potency result in the assay on CP329, in the assay with DIV30, with HB3, in the assay on JCK, with P94_40 and in the assay on PC26 was “inactive” throughout. The Potency entry in the assay on SC27B and with TAB109 was “inactive” each time.
For `CCC1NC(=O)C(NC(=O)c2ncccc2O)C(C)OC(=O)C(c2ccccc2)NC(=O)C2CC(=O)CCN2C(=O)C(Cc2ccccc2)N(C)C(=O)C2CCCN2C1=O` (stereo unspecified), the Potency in the assay with 7G8 is 8.91 µM (active). In addition, the Potency result in the assay on C2A, in the assay on CP192, in the assay on CP194, with CP203, with CP217 and with CP237 was “inactive” each time. Moreover, the Potency entry in the assay with CP266, in the assay on CP268, in the assay on CP269, with CP291, with CP315 and in the assay on CP329 was “inactive” throughout. Moreover, the Potency entry with DIV30, in the assay with JCK, in the assay with PC26, with SC27B and with TAB109 was “inactive” throughout.
In the case of `O=C1/C(=C\c2cccs2)CCC/C1=C/c1cccs1`, the Potency result with C2A, with CP192, in the assay on CP194, with CP203, in the assay with CP217 and with CP237 was “inactive” in each case. The Potency entry in the assay with CP266, with CP268, with CP269, with CP291, in the assay with CP315 and in the assay on CP329 was “inactive” each time. Moreover, the Potency result in the assay with DIV30, in the assay with HB3, in the assay on JCK, in the assay with P94_40, in the assay with PC26 and in the assay with SC27B was “inactive” throughout. In the assay with TAB109, the Potency result was “inactive”.
Take `O=C(OCC1OC(OC(=O)c2cc(O)c(O)c(OC(=O)c3cc(O)c(O)c(O)c3)c2)[C@@H](OC(=O)c2cc(O)c(O)c(OC(=O)c3cc(O)c(O)c(O)c3)c2)C(OC(=O)c2cc(O)c(O)c(OC(=O)c3cc(O)c(O)c(O)c3)c2)C1OC(=O)c1cc(O)c(O)c(OC(=O)c2cc(O)c(O)c(O)c2)c1)c1cc(O)c(O)c(OC(=O)c2cc(O)c(O)c(O)c2)c1` (stereo partly specified): the Potency with 7G8 is 2 µM (active); with C2A it was 2.82 µM (active); with CP192, 7.57 µM (active); in the assay on CP194, 3.79 µM (active); in the assay with CP203 it was 4.26 µM (active); in the assay with CP217 it was 3.55 µM (active). In addition, the Potency in the assay with CP237 was 2.51 µM (active); in the assay with CP266 it was 3.79 µM (active); in the assay with CP268, 3.38 µM (active); in the assay with CP269, 1.9 µM (active); in the assay on CP315, 5.36 µM (active); in the assay on CP329, 4.26 µM (active). Moreover, the Potency was 5.36 µM (active) in the assay on DIV30; 2 µM (active) with HB3; 10 µM (active) in the assay with JCK; 2.82 µM (active) in the assay with P94_40; 7.57 µM (active) in the assay on PC26; 3.16 µM (active) with SC27B. The Potency with TAB109 is 2.82 µM (active).
With `CC(C)C[C@H](NC(=O)[C@@H](Cc1c[nH]c2ccccc12)NC(=O)[C@@H](Cc1ccc(O)cc1)NC(=O)[C@@H](CO)NC(=O)[C@@H](Cc1c[nH]c2ccccc12)NC(=O)C(Cc1cnc[nH]1)NC(=O)C1CCC(=O)N1)C(=O)N[C@@H](CCCN=C(N)N)C(=O)N1CCC[C@@H]1C(=O)NCC(N)=O` (stereo partly specified), the Potency entry in the assay with 7G8, in the assay on C2A, in the assay with CP192, in the assay on CP194, in the assay with CP203 and with CP217 was “inactive” in each case. The Potency result in the assay with CP237, with CP266, in the assay on CP268, in the assay on CP269, with CP291 and with CP315 was “inactive” in each case. Further, the Potency result in the assay with CP329, with DIV30, in the assay with HB3, with JCK, in the assay with P94_40 and with PC26 was “inactive” each time. The Potency entry with SC27B and in the assay on TAB109 was “inactive” in each case.
